Assay results reported in PubChem BioAssay.
Several values for one entry are separate records, joined by “and”; a condition that tells them apart may be missing. Equal entries are not always repeated. Results filed as inconclusive are left out. Activity calls are given as the source filed them. Unless noted, cut-off not given; nearly all actives show AC50 up to about 26 µM.

Tests used:
[1] = differential killing of epithelial or mesenchymal cells, primary screen, imaging, PC-3E GFP, TEM4-18 mCherry, co-culture (AID 1345086;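 active means compounds killing one labelled cell type while sparing the other, by normalised counts and ratio limits, not self-fluorescent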;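 on all read-outs here: cells exposed to compound for 72 h before imaging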;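 on red/green cell ratio (normalised): normalised mesenchymal count divided by normalised epithelial count so high means epithelial killing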); conditions: imaging cell counts, at 1 µM; for red/green cell ratio (normalised): actives lie on both sides, counts scaled to control wells, 1 = unselective
[2] = sensitizers of A549 cells to miR-34 induction, primary screen, imaging, A549 dox-inducible miR-34, nuclei and caspase counts (AID 1347080;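 active means compounds whose cell count with miR-34 switched on is under 0.7 times the count with it off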); conditions: A549 miR-34 inducible, Hoechst nuclei count, 48 h
[3] = growth inhibition of DIPG glioma cells, dose response, cell-based, SU-DIPG-XVII, MIPE5.0, CellTiter-Glo, qHTS (AID 1347060); conditions: SU-DIPG-XVII viability, CellTiter-Glo ATP luminescence;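 further: cells exposed to compound for 48 hours before viability readout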
[4] = growth inhibition of DIPG glioma cells, dose response, cell-based, SU-DIPG-XIII, MIPE4.0, CellTiter-Glo, qHTS (AID 1347061; cut-off not given, nearly all actives have AC50 up to about 37 µM;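 further: cells exposed to compound for 48 hours before readout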); conditions: SU-DIPG-XIII viability, CellTiter-Glo ATP luminescence
[5] = growth inhibition of DIPG glioma cells, dose response, cell-based, SU-DIPG-IV, MIPE4.0, CellTiter-Glo, qHTS (AID 1347063; cut-off not given, nearly all actives have AC50 up to about 30 µM;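 further: compound exposure lasted 48 hours before the viability readout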); conditions: SU-DIPG-IV viability, CellTiter-Glo ATP luminescence
[6] = growth inhibition of DIPG glioma cells, dose response, cell-based, SU-DIPG-XIII, MIPE5.0, CellTiter-Glo, qHTS (AID 1347064; cut-off not given, nearly all actives have AC50 up to about 23 µM;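 further: cells exposed to compound for 48 hours before the viability read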); conditions: SU-DIPG-XIII viability, CellTiter-Glo ATP luminescence
[7] = viability loss in pontine glioma line – cell-based, SU-DIPG-XXV, MIPE5.0, CellTiter-Glo, qHTS, dose response (AID 1347065); conditions: CellTiter-Glo ATP luminescence;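 further: cells exposed to compound for 48 hours before ATP readout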
[8] = SU-DIPG-VI glioma cell viability, MIPE4.0 library, CellTiter-Glo luminescence, qHTS (AID 1347066; cut-off not given, nearly all actives have AC50 up to about 30 µM;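 further: cells exposed to compound for 48 hours before readout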); conditions: CellTiter-Glo ATP luminescence
[9] = JHH-DIPG-1 glioma cell viability, MIPE5.0 library, CellTiter-Glo luminescence, qHTS (AID 1347067); conditions: JHH-DIPG-1 glioma viability, CellTiter-Glo ATP luminescence;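 further: cells exposed to compound for 48 hours before readout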
[10] = SU-DIPG-XXV glioma cell viability, MIPE5.0 library, qHTS (AID 1347068; cut-off not given, nearly all actives have IC50 up to about 30 µM)
[11] = target: Mitogen-activated protein kinase 7 (Homo sapiens) (UniProt Q13164); experiment: ERK5 transactivation activators in reporter cells, primary screen, cell-based, HTS (AID 1508626;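 active means luciferase signal above three times the same-plate solvent-only control wells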;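 further: luciferase driven by Gal4-ERK5 fusion binding five Gal4 sites before minimal TATA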); conditions: HeLa Gal4-ERK5 transactivation, 18 h, at 5 µM, stronger effect = higher value
Sequence of Mitogen-activated protein kinase 7 (Homo sapiens) (Q13164 whole entry, looked up, the tested form may be a part): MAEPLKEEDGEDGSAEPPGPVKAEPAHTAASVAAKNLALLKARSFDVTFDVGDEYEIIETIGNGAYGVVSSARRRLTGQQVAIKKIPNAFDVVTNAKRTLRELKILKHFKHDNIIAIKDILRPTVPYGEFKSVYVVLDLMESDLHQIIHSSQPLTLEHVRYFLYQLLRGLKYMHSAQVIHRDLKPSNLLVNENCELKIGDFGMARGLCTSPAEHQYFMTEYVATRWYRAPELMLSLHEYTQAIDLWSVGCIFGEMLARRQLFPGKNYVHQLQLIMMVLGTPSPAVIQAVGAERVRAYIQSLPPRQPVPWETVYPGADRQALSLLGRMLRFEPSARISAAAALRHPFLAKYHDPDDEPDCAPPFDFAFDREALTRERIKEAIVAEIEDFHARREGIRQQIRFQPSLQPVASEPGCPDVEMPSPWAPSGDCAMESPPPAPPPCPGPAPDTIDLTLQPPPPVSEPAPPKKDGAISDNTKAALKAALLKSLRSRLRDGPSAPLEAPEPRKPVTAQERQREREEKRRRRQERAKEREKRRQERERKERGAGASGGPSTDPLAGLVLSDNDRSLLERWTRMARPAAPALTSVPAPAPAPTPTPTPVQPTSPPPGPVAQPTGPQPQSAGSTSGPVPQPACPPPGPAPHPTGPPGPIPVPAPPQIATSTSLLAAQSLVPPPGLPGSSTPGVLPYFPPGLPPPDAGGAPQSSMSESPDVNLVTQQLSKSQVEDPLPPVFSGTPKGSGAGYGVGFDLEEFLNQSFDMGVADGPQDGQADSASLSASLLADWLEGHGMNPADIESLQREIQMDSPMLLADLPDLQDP

[12] = circadian clock period modulators, cell-based, LOPAC library, luminescence reporter (AID 2774; call rule not given here;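 further: values are relative to mean of DMSO wells on each plate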); conditions: circadian reporter cells, at 7 µM, actives lie on both sides
[13] = liver-stage malaria parasite growth inhibition, primary screen, cell-based, HepG2, luciferase luminescence, HepG2 viability (AID 624349; in the data active means parasite load remaining mostly below about 12%, no sharp cut-off; inactive means mostly above about 10%;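 further: 100% = mean of DMSO negative control wells on the same plate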); conditions: P. berghei liver stage in HepG2, luciferase luminescence, concentration not given here; parasite load remaining: stronger effect = lower value; viability: measured here: HepG2 viability without parasites
[14] = test system: Hepatitis C virus NS3 helicase; experiment: HCV NS3 helicase inhibitors, primary screen, biochemical, fluorescence polarization, LOPAC1280 library (AID 687035; in the data active means inhibition above about 37%); conditions: Purified HCV NS3 helicase, Cy5-dT15 ssDNA binding fluorescence polarization; stronger effect = higher value; concentration not given here
[15] = Cy5 fluorescence quenching or enhancement artefacts, artefact control for HCV NS3 helicase inhibitor project, biochemical, LOPAC1280 (AID 687037; call rule not given here); conditions: Cy5-DNA-NS3h complex fluorescence interference counterscreen
[16] = phospholipid biosynthesis inhibitors in animal cells, primary screen, cell-based, LOPAC library, screen 4 (AID 1347384; call rule not given here); conditions: phospholipid biosynthesis inhibition screen, at 10 µM
[17] = viability rescue of complex I mutant cybrids, primary screen, cell-based, galactose medium, ATP luminescence (AID 1645843;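 active means z-score of at least 1.8 in each of two replicates, scored against plate mean and spread of sample wells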;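 further: positive z means more ATP and so rescue of galactose-driven cybrid death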); conditions: complex I mutant cybrid cells, 72 h, stronger effect = higher value
[18] = inhibitors of Cryptococcus chitosan production, flow cytometry, Cibacron Brilliant Red staining (AID 1347148; call rule not given here;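 further: compound exposure lasted three days at 37 degrees C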); conditions: Cryptococcus neoformans chitosan, stronger effect = lower value; at 10 µM unless noted
[19] = survival rescue of mitochondrial mutant cells in low glucose, primary screen, MELAS cybrids, Rieske KO mouse fibroblasts, CellTiter-Glo (AID 1508586;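 active means mean z-score across replicates of 1.96 or higher in either the MELAS or the Rieske mutant cell line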;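 further: z relative to plate mean and SD of compound and empty wells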)
[20] = growth inhibition of DIPG glioma cells, dose response, cell-based, JHH-DIPG-1, MIPE4.0, CellTiter-Glo, qHTS (AID 1347062; cut-off not given, nearly all actives have AC50 up to about 27 µM); conditions: JHH-DIPG-1 viability, CellTiter-Glo ATP luminescence
[21] = measured here: epithelial PC-3E GFP cell survival
[22] = measured here: mesenchymal TEM4-18 mCherry cell survival
[23] = stronger effect = lower value, cell number ratio, induced over uninduced
[24] = measured here: relative caspase fold change +Dox/-Dox
[25] = measured here: total cells with miR-34 induction, stronger effect = lower value
[26] = measured here: total cells without miR-34 induction

O=C(O)c1ccccc1-c1c2cc(I)c(=O)c(I)c-2oc2c(I)c(O)c(I)cc12
red/green cell ratio (normalised) [1]: 0.52 (inactive) | normalised cell number [1, 21]: 0.98 | normalised cell number [1, 22]: 0.5 | fold change [2, 23]: 0.927 (inactive) | fold change [2, 24]: 0.976 | cell count [2, 25]: 9160 | cell count [2, 26]: 9880

C[C@H]1COC2=C1C(=O)C(=O)c1c2ccc2c1CCCC2(C)C
red/green cell ratio (normalised) [1]: 0.82 (inactive) | normalised cell number [1, 21]: 0.98 | normalised cell number [1, 22]: 0.8 | AC50 [3]: 20.9 µM (active) | outcome [4]: inactive | AC50 [5]: 13.2 µM (active) | AC50 [6]: 18.6 µM (active) | AC50 [7]: 20.9 µM (active) | outcome [8]: inactive | AC50 [9]: 20.9 µM (active) | outcome [10]: inactive | luciferase signal [11]: 80 AU (inactive)

Nc1nc(N)c2nc(CNc3ccc(C(=O)NC(CCC(=O)O)C(=O)O)cc3)cnc2n1 (stereo not drawn)
period change [12]: -0.245 h (inactive) | parasite load remaining [13]: 160% (inactive) | viability [13]: 70.2% | inhibition [14]: -4% (inactive) | fluorescence ratio (interference) [15]: 0.9 (inactive) | red/green cell ratio (normalised) [1]: 0.95 (inactive) | normalised cell number [1, 21]: 1.01 | normalised cell number [1, 22]: 0.96 | AC50 [4]: 11.8 µM (active) | outcome [8]: inactive | outcome [9]: inactive | fold change [2, 23]: 1.22 (inactive) | fold change [2, 24]: 1.88 | cell count [2, 25]: 2740 | cell count [2, 26]: 2230 | outcome [16]: inactive | z-score [17]: 0.075 (inactive)

Cc1coc2c1C(=O)C(=O)c1c-2ccc2c1CCCC2(C)C
parasite load remaining [13]: 23.1% (inactive) | viability [13]: 97.5% | red/green cell ratio (normalised) [1]: 1.04 (inactive) | normalised cell number [1, 21]: 0.67 | normalised cell number [1, 22]: 0.7 | AC50 [3]: 5.9 µM (active) | outcome [4]: inactive | AC50 [5]: 3.32 µM (active) | AC50 [6]: 5.9 µM (active) | AC50 [7]: 16.6 µM (active) | AC50 [9]: 7.42 µM (active) | outcome [10]: inactive | fold change [2, 23]: 1.17 (inactive) and 1.16 (inactive) and 1.64 (inactive) | fold change [2, 24]: 1.11 and 0.52 and 0.868 | cell count [2, 25]: 934 and 1820 and 2140 | cell count [2, 26]: 800 and 1570 and 1300 | fold fluorescence [18]: 3.12 [at 169.9 µM] (inactive) | z-score ([19]; MELAS cybrid survival, CellTiter-Glo 48 h, stronger effect = higher value): 0.593 (inactive) and 0.0182 (inactive) | z-score ([19]; Rieske KO mouse fibroblast survival, CellTiter-Glo 72 h): 0.381 and 0.81 | luciferase signal [11]: 32 AU (inactive) | z-score [17]: -1.64 (inactive)

CC1(C)CCC[C@]2(C)[C@H]3CC(=O)O[C@]3(C)CC[C@@H]12
red/green cell ratio (normalised) [1]: 1.09 (inactive) | normalised cell number [1, 21]: 1.09 | normalised cell number [1, 22]: 1.19 | outcome [4]: inactive | outcome [20]: inactive | outcome [8]: inactive
